Experimental data as given in PubChem BioAssay (NCATS).
Records with an inconclusive call do not appear. Values without a mark were called inactive. The call rests on the fitted dose curve; in most records, active means well fitted inhibition curve with a large enough effect; inconclusive means small, poorly fitted or top-dose-only effect; inactive means no such curve, though single readings can be large or run the other way.

test: Primary qHTS for small molecule stabilizers of the endoplasmic reticulum resident proteome: Secreted ER Calcium Modulated Protein (SERCaMP) assay (AID 1508630); conditions: SH-SY5Y GLuc-SERCaMP (Gaussia luciferase released on ER calcium loss) secretion, thapsigargin, luminescence; series mostly up to 38.4 µM; activity change, negative = inhibition: at the top concentration
Text: Assay Provider: Brandon K. Harvey Ph.D.
National Institute on Drug Abuse, National Institutes of Health, Baltimore, MD
Endoplasmic reticulum (ER) dysregulation is associated with human pathologies including neurodegenerative, cardiovascular, muscular, and diabetic conditions. Maintenance of ER calcium is critical for functions of the ER and its depletion can lead to loss of ER resident proteins, in a process termed exodosis. Therapeutic compounds capable of attenuating the redistribution of ER proteins under pathological conditions may slow or stop disease progression. To identify such compounds, we performed a quantitative high-throughput screen (qHTS) using the SERCaMP assay, which monitors secretion of ER resident proteins triggered by calcium depletion.
SERCaMP was initially developed as a reporter of ER calcium homeostasis using a Gaussia luciferase with a modified signal peptide and carboxy-terminus (GLuc-SERCaMP), modifications that confer secretion of the reporter in response to ER calcium depletion (Henderson et al., 2014). The assay was used to screen 9,501 compounds, including a collection of drugs approved by the FDA (US), EMA (EU), NHI (Japan), and HC (Canada) regulatory agencies (Huang et al., 2011). Since the SERCaMP reporter reflects the exodosis phenomenon (Trychta et al., 2018a), compounds identified in the screen have the potential to prevent exodosis by different mechanisms such as stabilizing ER calcium or augmenting ERS retrieval.
1. Henderson, M.J., Wires, E.S., Trychta, K.A., Richie, C.T., and Harvey, B.K. (2014). SERCaMP: a carboxy-terminal protein modification that enables monitoring of ER calcium homeostasis. Mol Biol Cell 25, 2828-2839.
2. Huang, R., Southall, N., Wang, Y., Yasgar, A., Shinn, P., Jadhav, A., Nguyen, D.T., and Austin, C.P. (2011). The NCGC pharmaceutical collection: a comprehensive resource of clinically approved drugs enabling repurposing and chemical genomics. Sci Transl Med 3, 80ps16.
3. Trychta, K.A., Back, S., Henderson, M.J., and Harvey, B.K. (2018a). KDEL Receptors Are Differentially Regulated to Maintain the ER Proteome under Calcium Deficiency. Cell Rep 25, 1829-1840 e1826.
SEQUENCE No. (1, 2, 3, etc.); […] (e.g., Cells, Incubation, Reagent, etc.); VALUE and DESCRIPTION.
1; Reagent; 5 uL; 1000 SH-SY5Y cells per wells
3; Compound; 23 nL; Control inhibitor / compound library
5; Reagent; 100 nM; Thapsigargin
7; Reagent; 1 uL; 0.5x coelenterazine
8; Detection; Luminescence; ViewLux imaging system
NOTES (numbers refer to sequence above)
1; SH-SY5Y human neuroblastoma cells stably expressing GLuc-SERCaMP (SH-SY5Y-GLuc-ASARTDL) cells were seeded in 1,536 well white tissue culture treated plates (Corning, Cat# 7464) in DMEM-high glucose-sodium pyruvate (ThermoFisher Scientific, Cat #10569) supplemented with 10% bovine growth serum (Hyclone), 10 U/ml penicillin (Gibco), 10 ug/ml streptomycin (Gibco), and 20 mM HEPES.
2; Assay plates were incubated for 5 hour at 37C in a humidified incubator containing 5% CO2.
3; qHTS libraries (23 nl, final concentrations of 1.53 uM, 7.67 uM, 38.3 uM) or controls (neutral control: DMSO, positive control: dantrolene) were added using a Kalypsis pin-tool Robotic System equipped with 1536 pinheads.
4; Cells were then incubated for 16 hours at 37C, 5% CO2.
5; Thapsigargin was added at 100 nM to deplete ER calcium stores.
6; Cells were incubated for 4 hour (37 °C, 5% CO2)
7; Gaussia luciferase in the medium was measured by adding 1 ul of 0.5x coelenterazine (final concentration 0.07x) prepared in Gaussia Luciferase Glow Assay Buffer (Pierce), without addition of the Cell Lysis Buffer Reagent.
8; Luminescence was measured using a ViewLux […] CCD imaging system (Perkin Elmer) equipped with clear filters. […] The same controls were also used for the calculation of the Z' factor, a measure of assay quality control, as previously described (Zhang et al., 1999). […]
On the % scale 0 is the no-effect control and ±100 the full control effect.

SMILES	activity change, negative = inhibition
CCOC(=O)N1CCN([N+]([O-])=NOc2ccc([N+](=O)[O-])cc2[N+](=O)[O-])CC1	244%
Cc1cc(C(=O)NOCCO)c(Nc2ccc(I)cc2F)n(C)c1=O	82.1%
Nc1nc(=O)n([C@H]2C[C@H](O)[C@@H](CO)O2)cc1F	-2.11%
CC(Oc1ccc(O)cc1)(P(=O)(O)O)P(=O)(O)O	-7.8%
CCS(=O)(=O)Nc1ccc2[nH]c(O)c(C(=Nc3ccc(CN4CCCCC4)cc3)c3ccccc3)c2c1	0%
CC(=O)N[C@@H]1[C@H](O[C@@H]2c3ccc(c(Cl)c3)Oc3cc4cc(c3O[C@H]3O[C@H](CO)[C@@H](O)[C@H](O)[C@H]3NC(=O)CCCCCCCC(C)C)Oc3ccc(cc3Cl)C[C@H]3NC(=O)[C@H](N)c5ccc(O)c(c5)Oc5cc(O)cc(c5)[C@H](NC3=O)C(=O)N[C@H]4C(=O)N[C@H]3C(=O)N[C@@H]2C(=O)N[C@@H](C(=O)O)c2cc(O)cc(O[C@H]4O[C@H](CO)[C@@H](O)[C@H](O)[C@H]4O)c2-c2cc3ccc2O)O[C@H](CO)[C@@H](O)[C@@H]1O	7.81%
COC(=O)C=CC(=O)OC	140%
O=C(c1ccc(F)cc1)N1CCC[C@H](c2nc(-c3ccc(F)cc3)no2)C1	348%
CC(=O)[C@]1(O)Cc2c(O)c3c(c(O)c2[C@@H](O[C@H]2C[C@H](N)[C@@H](O)[C@H](C)O2)C1)C(=O)c1ccccc1C3=O	195%
CC(C)(C)[N+]([O-])=Cc1ccc(S(=O)(=O)O)cc1S(=O)(=O)O	-0.893%
O=C(NNC(=O)c1ccc(CNS(=O)(=O)c2ccc(F)c(Cl)c2)cc1)c1ccccc1	20.4%
O=C(O)CCCCCC(=O)NN=C1CCCC1	127%
COC[C@H](NC(=O)c1cnc(C)s1)C(=O)N[C@@H](COC)C(=O)N[C@@H](Cc1ccccc1)C(=O)[C@@]1(C)CO1	0%
C[C@H](NC(=O)Cc1cc(F)cc(F)c1)C(=O)N[C@H](C(=O)OC(C)(C)C)c1ccccc1	34.2%
Nc1nc(=O)n([C@H]2CSC(CO)O2)cc1F (stereo not given in full)	38.7%
COc1cc(C(C)C)c(Oc2cnc(NC(CO)CO)nc2N)cc1I	0%
CNC(=O)c1ccc(Nc2cc(Nc3ccccc3S(=O)(=O)C(C)C)c3cc[nH]c3n2)nc1	-6.71%
N=c1ccn2c(n1)O[C@H]1[C@@H](O)[C@@H](CO)O[C@H]12	0%
CCCCOc1ccc(C(=O)Nc2ccc(F)cc2F)cc1	0%
C=C1C(=O)O[C@H]2[C@@H]1CCC(C)=CCC[C@@]1(C)O[C@@H]21	376%

SMILES	activity change, negative = inhibition
NC(=O)c1ncn([C@@H]2O[C@H](CO)[C@@H](O)[C@@H]2O)c1O	112%
C[C@]12CC[C@@H]3c4ccc(O)cc4CC[C@H]3[C@H]1CC[C@H]2O	63.3%
CCN(CC)CCNC(=O)c1c(C)[nH]c(C=C2C(=O)Nc3ccc(F)cc32)c1C	361% [at 76.3 µM]
O=C(O)[C@H](CC(=O)N1C[C@@H]2CCCC[C@H]2C1)Cc1ccccc1	213%
CC(=O)OC[C@@H]1O[C@@H](n2ccc(=O)[nH]c2=O)[C@H](OC(C)=O)[C@H]1OC(C)=O	93.4%
CCCc1nc(C(C)(C)O)c(C(=O)O)n1Cc1ccc(-c2ccccc2-c2nn[nH]n2)cc1	-1.71%
COc1cc(C(=O)NC2CCN(C)CC2)ccc1Nc1ncc2c(n1)N(C1CCCC1)CCC(=O)N2C(C)C	0%
COc1ccc(CCC(=O)c2c(O)cc(O[C@@H]3O[C@H](CO)[C@@H](O)[C@H](O)[C@@H]3O[C@@H]3O[C@@H](C)[C@H](O)[C@@H](O)[C@@H]3O)cc2O)cc1O	0%
CC(C)N(CC[C@H](c1ccccc1)c1cc(CO)ccc1O)C(C)C	5.13%
COc1cc(C[C@@H](CO)[C@H](CO)Cc2ccc(O)c(OC)c2)ccc1O	119%
N#CC(=C(O)c1ccc(Cl)cc1Cl)c1nc2cc(Cl)ccc2c(=O)[nH]1	-31.3%
O=C(C=CC=Cc1ccc2c(c1)OCO2)N1CCCCC1	45.6%
Cc1noc(-c2ccc(CSCCC(=O)O)cc2)c1NC(=O)OC(C)c1ccccc1Cl (stereo not given)	74.1%
C=C1C(=CC=C2CCC[C@]3(C)[C@@H]([C@H](C)CCCC(C)(C)O)CC[C@@H]23)C[C@@H](O)C[C@@H]1O	0%
COC(=O)[C@@H]1[C@H]2C[C@@H]3c4[nH]c5ccccc5c4CCN3C[C@@H]2CC[C@@H]1O	16.5%
CCNC(=O)Nc1ccc(-c2nc3c(c(N4CCOC[C@H]4C)n2)CCN(C2COC2)C3)cc1	140%
O=C1NC(=O)[C@@H](c2cn3c4c(cccc24)CCC3)[C@H]1c1c[nH]c2ccccc12	0%
O=C(Nc1nnc(-c2ccco2)o1)c1cc(-c2ccccc2)nc2ccccc12	20.3%
O=C1c2c(O)cccc2[C@@H]([C@@H]2O[C@H](CO)[C@@H](O)[C@H](O)[C@H]2O)c2cc(CO)cc(O)c21	54%
CCC(C(=O)O)C1CCC(C)C(C(C)C(O)C(C)C(=O)C(CC)C2OC3(C=CC(O)[C@@]4(CC[C@](C)(C5CC[C@@](O)(CC)C(C)O5)O4)O3)C(C)CC2C)O1 (stereo not given in full)	262%
